# Shown are actives, neighbours in structure and some others; about 1.5% of the full set was active somewhere.
# CRFR2-BP antag: antagonists of CRF-binding protein/CRF-R2 receptor complex; HEK293 CRF-R2/CRF-BP, CRF-induced calcium fluorescence; inhibition, % at 11.8 µM; 0.59% of 350,000 active;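 active means inhibition of the ligand-induced calcium signal above about 50% at the single tested concentration, limit read from the data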
# RTF Ca sens inh: cardiac RTF calcium desensitization; IANBD-labeled cardiac RTF, Ca2+ fluorescence; inhibition, % at 7.15 µM; 0.12% of 340,000 active; AID 493244;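 active means inhibition above the mean inhibition of all tested compounds plus 3 SD, cut at about 17% in these data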;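 further: assay run at fixed EC70 calcium of 1.6 mM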
# IDE inh: inhibitors of human insulin-degrading enzyme in cells; P14735; HEK cells, FAbetaB cleavage, fluorescence polarization; inhibition, % at 5.59 µM; 0.41% of 320,000 active; AID 434962;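 active means percent inhibition above the average of all tested compounds plus 3 SD, set per screening campaign, cut at about 16% in these data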;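 further: IDE supplied by intact live HEK cells; FP after avidin binding of uncleaved biotin substrate so inhibition keeps polarization high; 0% = DMSO wells and 100% = 60 µM reference IDE inhibitor Ii1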
# CRFR2-BP ag: CRF-BP/CRF-R2 complex agonism; 0.46% of 350,000 active; activation, % at 13.2 µM; HEK293 CRF-R2/CRF-BP, calcium dye fluorescence (FLIPR); percent of saturating CRF peptide response; AID 588473;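 active means activation of at least 50%, plus an integration ratio under a set limit after plate pattern correction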;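 further: plate controls were neutral control wells without compound for no effect and CRF at EC100 for full effect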
# RTF Ca sens act: increases calcium sensitivity of human cardiac regulated thin filaments | P19429+P45379 | IANBD-labeled TnC RTF fluorescence at EC20 calcium; 0% EC20 calcium, 100% full calcium | activation, % at 7.2 µM | 0.24% of 340,000 active | AID 493008;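 active means activation above the mean over all tested compounds plus 3 SD, cut at about 30% in these data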;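 further: rise in fluorescence read as greater calcium sensitivity of cardiac thin filaments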
# IDE act: boosts human insulin-degrading enzyme activity in HEK cells. P14735. FAbeta-B cleavage, fluorescence polarization; 0% vehicle, 100% cell-free pure enzyme wells. activation, % at 5.96 µM. 0.073% of 340,000 active;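 active means activation above the mean of all tested compounds plus 3 SD, set per screening campaign, cut at about 17% in these data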
# The depositor's hits bear a star; . = no result shown.
SMILES,CRFR2-BP antag,RTF Ca sens inh,IDE inh,CRFR2-BP ag,RTF Ca sens act,IDE act
O=C/C(=C\Nc1ccccn1)c1nc2cc(Cl)ccc2o1,80*,-4,4,-3,3,2
CCc1cccc(CC)c1NC(=O)C1CCN(C(=O)c2ccco2)CC1,0,-23,-4,-1,8,3
c1ccc2c(c1)[nH]c1c(N3CCSCC3)ncnc12,-1,7,11,0,-1,-10
COc1cc(N=c2ssnc2Cl)cc(OC)c1,-19,-4,-1,4,8,-10
COc1cc(CCc2ccccc2)c(C(=O)O)c(O)c1CC=C(C)C,61*,-5,.,1,-2,5
O=c1c2ccccc2sn1-c1ccc(S(=O)(=O)N2CCCCC2)cc1,3,-3,-23,-1,0,-45
O=C(NC(=S)NNC(=O)c1ccccc1O)c1ccc([N+](=O)[O-])cc1,18,-12,-2,50*,1,0
COc1ccc(C2C=C(c3ccc(C)c(C)c3)Nc3ncnn32)c(OC)c1OC (stereo unspecified),10,1,-1,0,14,-6
O=C1/C(=C/c2ccccc2)Oc2cc(OC(=O)N3CCOCC3)ccc21,4,-6,0,1,-13,-3
CCOc1cc(/C=N/NC(=O)c2ccccc2OCc2ccc(F)cc2)ccc1O,56*,-7,2,-1,1,7
CCC(c1ccc(O)cc1)C(CC)c1ccc(O)cc1 (stereo unspecified),9,4,0,0,1,0
CCOC(=O)c1sc(NC(=O)CSc2nccc(C)n2)c(C#N)c1C,4,-7,4,1,0,7
Nn1c(SCC(=O)NC2CCS(=O)(=O)C2)nnc1-c1ccco1 (stereo unspecified),9,0,-1,-1,-2,3
Nc1ccc(N=Nc2ccccc2)cc1[N+](=O)[O-],63*,1,.,3,-1,5
CS(=O)(=O)c1ccccc1C(=O)Nc1ccc(-c2nc3ccccc3[nH]2)cc1,-6,-6,3,0,1,2
COc1cccc(C(c2c(N)[nH]c(=S)[nH]c2=O)c2c(N)[nH]c(=S)[nH]c2=O)c1,1,.,5,0,.,.
O=C1/C(=C/c2ccccc2)CCCc2ccccc21,-2,2,3,0,-2,5
O=C(NCCc1ccccc1)c1ccc(NC(=O)C2CCC2)cc1,-11,4,.,-3,-9,3
O=C(CCCc1nc2ccccc2s1)NCc1ccc(F)cc1,18,5,0,-1,1,5
Cc1cccc(C(=O)NNC(=S)NC(=O)c2ccccc2)c1,-25,0,4,149*,0,6
CNc1nc(N(C)C)nc(N(C)C)n1,-134,6,-1,72*,0,1
CC(C)C(=O)N1CCN(c2nc(-c3ccc(Cl)cc3)cs2)CC1,18,1,4,-1,-4,-8
O=C(OCC1CC(c2ccccc2Cl)=NO1)c1ccc(Br)cc1 (stereo unspecified),21,0,4,-2,-5,2
COc1ccc(Cl)cc1Nc1nc(NCCO)nc(N2CCCC2)n1,-25,1,-3,1,-6,-2
Nc1c(C=C2C=CC(=O)C=C2)c(=O)nc2sc(CC(=O)N3CCOCC3)nn12,8,2,3,0,5,6
SMILES,CRFR2-BP antag,RTF Ca sens inh,IDE inh,CRFR2-BP ag,RTF Ca sens act,IDE act
COc1cc(Oc2ccccc2)nc(N)n1,3,-7,3,-2,8,0
N#C/C(=C/c1ccc(-c2cc(C(=O)O)cc(C(=O)O)c2)o1)c1nc2ccccc2s1,.,.,27*,.,.,.
O=C(Nc1ccc(C(F)(F)F)cc1)N1CCN(c2ccnc3cc(Cl)ccc23)CC1,-6,.,30*,5,.,.
NC(=O)CSc1nnnn1-c1ccc2c(c1)OCCO2,81*,-4,-1,1,-5,6
COc1ccc(C)cc1S(=O)(=O)NCc1ccccn1,6,.,.,0,.,.
COc1cc2nc(SCc3ccc(C(F)(F)F)cc3)n(Cc3cccs3)c(=N)c2cc1OC,1,4,6,-1,-1,2
FC(F)(F)c1ccc(Nc2nnnc3ccccc23)cc1,-8,1,7,0,0,1
COC(=O)c1cc(OC)c(OC)cc1NC(=O)c1c(-c2ccccc2Cl)noc1C,63*,-4,1,0,-5,2
CCN(CC)c1ccc(N=Cc2ccc(N(CC)CC)cc2O)cc1,-125,-20,4,94*,15,-11
O=C(Nc1ccccc1)c1ccc(NCCc2ccccc2)c([N+](=O)[O-])c1,16,-5,1,-2,96*,6
COC(=O)c1scc(C)c1NC(=O)Nc1ccccc1,16,-10,6,-1,1,-3
O=C(O)[C@H](Cc1ccccc1)Nc1ccc([N+](=O)[O-])cn1,-7,-1,3,1,-4,3
Cc1cc(C(c2ccc(O)cc2)c2cc(C)c(O)cc2C)c(C)cc1O,-65,2,-1,69*,-4,2
O=C(Nc1ccc(Cl)cc1)Nc1nnc(CSCc2ccc(Cl)cc2)s1,-6,-4,-4,0,-2,4
O=C(N/N=C\c1ccc(Cl)s1)c1ccc(Cn2cccn2)o1,-4,-8,15,0,-8,2
CC(NC(=O)/C=C/c1ccc(Br)cc1)c1ccc(Cl)cc1 (stereo unspecified),-1,-17,-1,0,-5,-1
CN1CCC(N(CCc2ccccc2)C(=O)CCC(=O)O)CC1,-3,-8,3,3,35*,-2
CC(C)(C)c1ccc(SCCc2cccnc2)cc1,71*,0,5,0,8,3
CCCCCCn1c(=O)c(F)cn(Cc2ccc(OC)c([N+](=O)[O-])c2)c1=O,59*,-21,2,-2,2,7
Cc1ccn2c(NC(=O)C(C)(C)Oc3ccc(Cl)cc3)c(-c3cccs3)nc2c1,-22,-3,3,0,-3,-1
CCOC(=O)C(NC(=O)CC(C)C)(Nc1sc(C)c(CC)c1C#N)C(F)(F)F (stereo unspecified),51*,-8,-2,2,5,4
O=C(C[C@H]1C/C=C\C[C@@H](Cc2ccc(F)cc2)C(=O)O[C@H](c2ccccc2)CNC1=O)NCCO,84*,5,2,1,3,5
COc1cc(/C=N/NC(=O)c2ccoc2C)cc(OC)c1OC,2,-6,9,-1,5,1

# Screening data deposited in PubChem by several laboratories.
